According to paper PMC12864922, “TDP-43 directly inhibits mRNA accumulation in neurites through modulation of mRNA stability”:
The full ranking holds about 9,900 sequences; the median of “r (bound/input frequency ratio)” is about 0.7, and the highest 2% start at about 6.5. Shown is part of a subset that was picked to be rich in the highest values.

B1: ENSMUSG00000061578.1546|Ksr2|104:108 (ssRNA)
RNA: GGGAGUUCUACAGUCCGACGAUCGCUUCGAUAUCCGCAUGCUAAGAUCAUUUAUAAAGUUUUCUACACUUCUCAAAAAAAAAAAUAUUUCUAACCUUGGCUGUUGGACAGUCUGUGAGCCUGUGAGCCGGCAAGCCUGUUGUUUCUACACAUUAGUGCAAUGUUAGUGAGAAUCCAGUGUCUGAGUUAUUAAUGCCAAUAAAGAAUUUGAGAAUUACUGCAUCCGCUGCUGUCACUCCAGGUCAGAACUCUGCUGUUGUCUGUUGGAUGGAAGGAAGCUCCAGAGUGAGGAACAAUGGUUGCUCUCUUGCGGUCGCACUAGUGUGGAAUUCUCGGGUGUCAAGG
B2: ENSMUSG00000029636.29|Wasf3|57:61;103:107 (ssRNA)
RNA: GGGAGUUCUACAGUCCGACGAUCGCUUCGAUAUCCGCAUGCUAUCUCUGCACCCUCACAGUGGUAUUUCCCUGUAGCUUUAGUCCCUUUUGUAUUAACACACACAUUUGCUUCUGCACAUCCUUCUGGAUUUGUUGAGUAUUUACACACAAAUACUUAAGUGCCACAGAACACAGCACACCGUGCUGCACACCAGGAAACUCGCAGUAUUAGUGCAUCACCCUGGAACAGCAUCUUGCUUCCCUCUCAGCCGUGAGAGUCCCCUCUCCUGUCCAUCCUGAUUUGGUGGGCUUGCCACGUAUCUCUCUUGCGGUCGCACUAGUGUGGAAUUCUCGGGUGUCAAGG
B3: ENSMUSG00000029636.244|Wasf3 (ssRNA)
RNA: GGGAGUUCUACAGUCCGACGAUCGCUUCGAUAUCCGCAUGCUAUGACAGGGAAUGCCUGUGGGAUAAUUAAAAAUGGUUUUUGCUCAUGAGUUUGGGAUGUCACCCAGCCGCCCACAUCGCCUGCUAUGUGUGUGGACGCCUGUCCGCUUGGCCAGCUAUCCUGUAACACCUGCCAGUAGUAGGUUUUCCUCAUGUCACUAUGACAGUGAAAGCCCAUGUGCAAGCCCCUCCCUACGCCCUGCUUUGGCGUGUGUCUGAGUGCUCUGUGCUGCGCCAUGGCCAUCCUGGAGCCUGCGCACACGCUCUUGCGGUCGCACUAGUGUGGAAUUCUCGGGUGUCAAGG
B4: ENSMUSG00000061578.1047|Ksr2 (ssRNA)
RNA: GGGAGUUCUACAGUCCGACGAUCGCUUCGAUAUCCGCAUGCUACCUCUCCCUGGAGCUGGCAGCCAUGGUUGAUGGCUAUGGGAUACAAUGUGGAUCUUUAGAUGUGAAAGUCUGAUGACUCAAAUCAAAGUUUGGUUUUUCUUUUCUACUACUCUGAAGGAAAAUCUCAGCUUGGCUAUUUCUUCAUGUUUUAAAAAUGUCUUGACUUCUCUCAGCAACCAACUUCAGGUGCCAGGAUAUGAGAUGCUAAGGUUCAGGGGUGGUGGAGGUGAUUCUAUCCAGUGGCCAGCAAUACCCAAAAGCUCUUGCGGUCGCACUAGUGUGGAAUUCUCGGGUGUCAAGG
B5: ENSMUSG00000042529.391|Kcnj12 (ssRNA)
RNA: GGGAGUUCUACAGUCCGACGAUCGCUUCGAUAUCCGCAUGCUAAGACAUGAUCAGUCCGACUUGAGUCCCUGCCCUGCCCUGGUUAUGCAGGCUGUACGACGCAGUGUGCAUCAGUCUGAGGAGUCUGGUGGUAAGUAAGCCUCUGCAGCAGACCCUGUCGGAGGCCAUGGGGGCGUGUGUGUGUGUGUGUGUGUGUGUGUGUGUGUGUGUGUGUGUGUGUGUGUGUGAACAUGUGUGAGGGUGUGGAGGUCCCAGGGUGUGUGUAUGUGAAUGUCAGUGGCUUGGGUGCUGUGUGGAGAGAGCUCUUGCGGUCGCACUAGUGUGGAAUUCUCGGGUGUCAAGG
B6: ENSMUSG00000042529.395|Kcnj12 (ssRNA)
RNA: GGGAGUUCUACAGUCCGACGAUCGCUUCGAUAUCCGCAUGCUACCCUGCCCUGCCCUGGUUAUGCAGGCUGUACGACGCAGUGUGCAUCAGUCUGAGGAGUCUGGUGGUAAGUAAGCCUCUGCAGCAGACCCUGUCGGAGGCCAUGGGGGCGUGUGUGUGUGUGUGUGUGUGUGUGUGUGUGUGUGUGUGUGUGUGUGUGUGUGAACAUGUGUGAGGGUGUGGAGGUCCCAGGGUGUGUGUAUGUGAAUGUCAGUGGCUUGGGUGCUGUGUGGAGAGAGAGAGAGAGAGAGAGAGAGAGAGAGCUCUUGCGGUCGCACUAGUGUGGAAUUCUCGGGUGUCAAGG
B7: ENSMUSG00000043670.183|Diras1 (ssRNA)
RNA: GGGAGUUCUACAGUCCGACGAUCGCUUCGAUAUCCGCAUGCUAGACAGAAUCUGAGCCUCUUUGCUGGUCAUGUGUACUCUGGAGACUGUCCCCCAUGUCUGCCCUGAGUUACGGAGCCCCUGUGGUAUCUGCGAGACUGUCCAGGAGACUUGAGUGGCUCCUGGGCCUGUGUCCCACCCAGAUGAGGGUGACUUAGAAUUCUGUGUUUAUGUGCCUGUGUGUGUGGAUGGGUGUGUGUCUGUCUUGGGAUGGGGUGUUCUUGCACCACUUUGUGUUCUUAGUGAGACCACAGUGUAAGUGGCCUCUUGCGGUCGCACUAGUGUGGAAUUCUCGGGUGUCAAGG
B8: ENSMUSG00000042529.392|Kcnj12|56:60;127:179;184:189;193:197;209:219;242:247 (ssRNA)
RNA: GGGAGUUCUACAGUCCGACGAUCGCUUCGAUAUCCGCAUGCUAGAUCAGUCCGACUUGAGUCCCUGCCCUGCCCUGGUUAUGCAGGCUGUACGACGCACACACCAUCAGUCUGAGGAGUCUGGUGGUAAGUAAGCCUCUGCAGCAGACCCUGUCGGAGGCCAUGGGGGCCACACACACACACACACACACACACACACACACACACACACACACACACACACAACAACACACAGGCACACGAGGUCCCAGGCACACACAUACUGAAUGUCAGUGGCUUGGGUGCACACACGAGAGAGAGAGAGCUCUUGCGGUCGCACUAGUGUGGAAUUCUCGGGUGUCAAGG
B9: ENSMUSG00000042529.413|Kcnj12 (ssRNA)
RNA: GGGAGUUCUACAGUCCGACGAUCGCUUCGAUAUCCGCAUGCUAGUGUGUGUGUGUGUGUGUGUGUGUGUGUGUGUGUGUGUGUGUGUGUGUGUGUGAACAUGUGUGAGGGUGUGGAGGUCCCAGGGUGUGUGUAUGUGAAUGUCAGUGGCUUGGGUGCUGUGUGGAGAGAGAGAGAGAGAGAGAGAGAGAGAGAGAGAGAGAGAGAGAGAGAGAGCUGCACAGGAUGAAGCAGCUGCCCUGAGCCCAUCUGGUGCUGUGCACCUGGUCCUUGUCCAGCCGAGGGCCUGGGGGCAGAAGAACACCUCUUGCGGUCGCACUAGUGUGGAAUUCUCGGGUGUCAAGG
B10: ENSMUSG00000042529.390|Kcnj12 (ssRNA)
RNA: GGGAGUUCUACAGUCCGACGAUCGCUUCGAUAUCCGCAUGCUAGGCCACAGACAUGAUCAGUCCGACUUGAGUCCCUGCCCUGCCCUGGUUAUGCAGGCUGUACGACGCAGUGUGCAUCAGUCUGAGGAGUCUGGUGGUAAGUAAGCCUCUGCAGCAGACCCUGUCGGAGGCCAUGGGGGCGUGUGUGUGUGUGUGUGUGUGUGUGUGUGUGUGUGUGUGUGUGUGUGUGUGUGAACAUGUGUGAGGGUGUGGAGGUCCCAGGGUGUGUGUAUGUGAAUGUCAGUGGCUUGGGUGCUGUGUGGCUCUUGCGGUCGCACUAGUGUGGAAUUCUCGGGUGUCAAGG
B11: ENSMUSG00000042529.414|Kcnj12 (ssRNA)
RNA: GGGAGUUCUACAGUCCGACGAUCGCUUCGAUAUCCGCAUGCUAGUGUGUGUGUGUGUGUGUGUGUGUGUGUGUGUGUGUGUGUGUGUGUGAACAUGUGUGAGGGUGUGGAGGUCCCAGGGUGUGUGUAUGUGAAUGUCAGUGGCUUGGGUGCUGUGUGGAGAGAGAGAGAGAGAGAGAGAGAGAGAGAGAGAGAGAGAGAGAGAGAGAGCUGCACAGGAUGAAGCAGCUGCCCUGAGCCCAUCUGGUGCUGUGCACCUGGUCCUUGUCCAGCCGAGGGCCUGGGGGCAGAAGAACACACCAUACUCUUGCGGUCGCACUAGUGUGGAAUUCUCGGGUGUCAAGG
B12: ENSMUSG00000042529.389|Kcnj12 (ssRNA)
RNA: GGGAGUUCUACAGUCCGACGAUCGCUUCGAUAUCCGCAUGCUAGAUGCUGGCCACAGACAUGAUCAGUCCGACUUGAGUCCCUGCCCUGCCCUGGUUAUGCAGGCUGUACGACGCAGUGUGCAUCAGUCUGAGGAGUCUGGUGGUAAGUAAGCCUCUGCAGCAGACCCUGUCGGAGGCCAUGGGGGCGUGUGUGUGUGUGUGUGUGUGUGUGUGUGUGUGUGUGUGUGUGUGUGUGUGUGAACAUGUGUGAGGGUGUGGAGGUCCCAGGGUGUGUGUAUGUGAAUGUCAGUGGCUUGGGUGCUCUCUUGCGGUCGCACUAGUGUGGAAUUCUCGGGUGUCAAGG
B13: ENSMUSG00000042529.394|Kcnj12 (ssRNA)
RNA: GGGAGUUCUACAGUCCGACGAUCGCUUCGAUAUCCGCAUGCUAUUGAGUCCCUGCCCUGCCCUGGUUAUGCAGGCUGUACGACGCAGUGUGCAUCAGUCUGAGGAGUCUGGUGGUAAGUAAGCCUCUGCAGCAGACCCUGUCGGAGGCCAUGGGGGCGUGUGUGUGUGUGUGUGUGUGUGUGUGUGUGUGUGUGUGUGUGUGUGUGUGUGAACAUGUGUGAGGGUGUGGAGGUCCCAGGGUGUGUGUAUGUGAAUGUCAGUGGCUUGGGUGCUGUGUGGAGAGAGAGAGAGAGAGAGAGAGAGCUCUUGCGGUCGCACUAGUGUGGAAUUCUCGGGUGUCAAGG
B14: ENSMUSG00000042529.396|Kcnj12 (ssRNA)
RNA: GGGAGUUCUACAGUCCGACGAUCGCUUCGAUAUCCGCAUGCUACCUGCCCUGGUUAUGCAGGCUGUACGACGCAGUGUGCAUCAGUCUGAGGAGUCUGGUGGUAAGUAAGCCUCUGCAGCAGACCCUGUCGGAGGCCAUGGGGGCGUGUGUGUGUGUGUGUGUGUGUGUGUGUGUGUGUGUGUGUGUGUGUGUGUGUGAACAUGUGUGAGGGUGUGGAGGUCCCAGGGUGUGUGUAUGUGAAUGUCAGUGGCUUGGGUGCUGUGUGGAGAGAGAGAGAGAGAGAGAGAGAGAGAGAGAGAGAGCUCUUGCGGUCGCACUAGUGUGGAAUUCUCGGGUGUCAAGG

Biological target: TDP-43 (Homo sapiens, UniProt Q13148 1-414)
Sequence (Q13148 whole entry): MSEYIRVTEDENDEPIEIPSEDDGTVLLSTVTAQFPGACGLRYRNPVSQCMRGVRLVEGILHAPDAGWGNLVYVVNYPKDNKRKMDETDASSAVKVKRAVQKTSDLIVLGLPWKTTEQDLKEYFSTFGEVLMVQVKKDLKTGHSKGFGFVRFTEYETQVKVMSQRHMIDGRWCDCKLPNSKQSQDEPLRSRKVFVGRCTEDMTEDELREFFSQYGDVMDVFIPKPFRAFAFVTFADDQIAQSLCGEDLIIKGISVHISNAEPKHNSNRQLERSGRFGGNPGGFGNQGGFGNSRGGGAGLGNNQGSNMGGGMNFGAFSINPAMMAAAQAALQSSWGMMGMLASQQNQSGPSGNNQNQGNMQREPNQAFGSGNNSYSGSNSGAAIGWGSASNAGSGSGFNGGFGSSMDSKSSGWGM
Assay: RNA Bind-n-Seq with designed 260-mer pool; 25 mM Tris-HCl, 150 mM KCl, 3 mM MgCl2, BSA (printed 500 mg/mL), 20 units/mL SUPERase IN; pH not stated; 500 nM RNA pool, 1 h, 4 C; TDP-43 5, 50, 500 nM; high values mean tight binding
Settings: protein: recombinant; tags: SBP (GST cleaved off with PreScission; pGEX-GST-SBP)
In short: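 The incubation lasted 1 h at 4 °C and used 500 nM of an in vitro-transcribed 260-nt 3′ UTR oligo pool with recombinant SBP-tagged TDP-43 at 5, 50 or 500 nM immobilized on streptavidin beads. It took place in 25 mM Tris-HCl, 150 mM KCl, 3 mM MgCl2, BSA and SUPERase IN. Bound RNA was washed, eluted with biotin, converted to cDNA, PCR-amplified and sequenced to give R, each oligo's normalized abundance in the bound sample divided by that in input. Two independent protein batches provided the duplicates.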

Compared with B1, B2 is lower in binding signal: 0.542 R (bound/input frequency ratio) for the first, 0.499 R (bound/input frequency ratio) for the second.

First: B3
Second: B4
The binding signal of the first is higher: 0.625 R (bound/input frequency ratio) for the first, 0.12 R (bound/input frequency ratio) for the second.

First: B5
Second: B6
The binding signal of the first is higher: 10.1 R (bound/input frequency ratio) for the first, 5.73 R (bound/input frequency ratio) for the second.

Compared with B7, B8 is lower in binding signal: 5.8 R (bound/input frequency ratio) for the first, 2.98 R (bound/input frequency ratio) for the second.

Going from B9 to B10, the binding signal rises from 4.88 R (bound/input frequency ratio) to 8.92 R (bound/input frequency ratio).

Going from B11 to B12, the binding signal rises from 5.01 R (bound/input frequency ratio) to 7.39 R (bound/input frequency ratio).

First: B13
Second: B14
The binding signal of the first is lower: 5.55 R (bound/input frequency ratio) for the first, 7.9 R (bound/input frequency ratio) for the second.
